Compounds with a hit are over-represented: about 17% of the library has one in this group of screens.
DT40 TDP1 no CPT – qHTS for Inhibitors of human tyrosyl-DNA phosphodiesterase 1 (TDP1): qHTS in cells in absence of CPT. DT40 Tdp1-/- hTDP1 cells, no CPT, ATP luminescence, 48 h. Potency, µM (highest dose often 46.2 µM), for inactives: at the highest dose activity change, negative = growth inhibition, hits mostly inhibitors. 420,000 tested, 15% active. AID 686978, 2013; also: % is scaled to controls: 0 for no effect and ±100 for the full control effect; nearly all actives have a fitted effect of over 55% in size
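No-CPT arm: Tdp1-/-;hTDP1 DT40 cells (400/well) plus compounds, incubated ≥48 hr at 37 °C. Readout CellTiter-Glo luminescence.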
HepG2 viability – kills HepG2 cells in TGF-b inhibitor counter-screen; Potency, µM (doses to about 46.1 µM), inactives show at the highest dose activity change, negative = cytotoxicity, hits mostly cytotoxic; AID 588856; HepG2 CAGA-GFP viability, ATP luminescence, 18 h; 410,000 tested, 0.76% active
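CellTiter-Glo luminescence gave cytotoxicity after 18 hours at 37 degrees C. The cells were HepG2 CAGA-GFP in 1% FBS DMEM, stimulated with 500 pg/mL TGF-beta after compound addition. %Activity was normalised to no-cell wells (complete cell-killing) and DMSO (no toxicity), and curves were fitted and classified.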
TGFb inhibitor – blocks TGF-b signaling | HepG2 CAGA-GFP TGF-b/SMAD3 reporter, GFP fluorescence, 18 h; TGF-beta stimulated, 500 pg/mL final | Potency, µM (doses to about 46.1 µM), without a hit: at the top dose activity, negative = inhibition, most hits filed as inhibitors | 410,000 tested, 1.2% active | AID 588855; also: % is scaled to controls: 0 for no effect and ±100 for the full control effect; nearly all actives have a fitted effect of over 65% in size
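HEPG2 CAGA-GFP cells (1000/well, DMEM with 1% FBS) were pre-incubated 2 h at 37 degrees C, given compound by pin tool, then stimulated with TGF-beta at 500 pg/mL final for 18 h before per-cell GFP fluorescence imaging.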
ATXN2 expr inh – reduces ATXN2 reporter expression in HEK-293 cells; HEK-293 ATXN2-luciferase reporter, luminescence, 24 h; Potency, µM (doses to about 57 µM), without a hit: at the highest dose activity change, negative = inhibition, hits mostly inhibitors; 360,000 tested, 0.72% active; also: % is scaled to controls: 0 for no effect and ±100 for the full control effect; nearly all actives have a fitted effect of over 55% in size
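qHTS (up to 57 uM final) was run with 24 h compound exposure of reporter cells at 37 °C. Each well was multiplexed: SteadyGlo luminescence measured ATXN2-luciferase expression after a fluorogenic Gly-Phe-AFC viability readout (25 uM final).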
S2 tox – cell viability loss in ATXN counter-screen. S2 cells (HEK-293 line with an ATXN2-luciferase reporter) viability, CellTiter-Fluor protease fluorescence, 24 h. Potency, µM (highest dose often 56.7 µM), most hits filed as cytotoxic. 400,000 tested, 0.49% active; also: nearly all actives have a fitted effect of over 40% in size
DT40 TDP1 CPT – DT40-hTDP1 cell growth loss with CPT; chicken DT40 Tdp1-/-;hTDP1 cells + 20 nM CPT, ATP luminescence, 48 h; Potency, µM (top dose mostly 46.2 µM), without a hit: at the highest dose activity change, negative = growth inhibition, most hits filed as inhibitors; 420,000 tested, 12% active; AID 686979; also: % is scaled to controls: 0 for no effect and ±100 for the full control effect; nearly all actives have a fitted effect of over 55% in size
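Chicken DT40 Tdp1-/- cells complemented with human TDP1, 400 cells/well, exposed to compounds plus 20 nM camptothecin for at least 48 h at 37 C; viability read as ATP content by CellTiter-Glo luminescence.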
An asterisk follows results filed as active; i = inactive; ? = inconclusive; . = no result shown; [ ] = remark or other dose. Calls follow the shape of the dose curve; as a rule, active = well fitted curve in the direction sought with a large enough effect; inconclusive = small, poorly fitted or top-dose-only effect, or another doubt; inactive = no such curve, though single readings can be large; an effect the other way counts as inactive or inconclusive. Potency is read from the fitted curve at half-maximal effect.

SMILES	DT40 TDP1 no CPT	HepG2 viability	TGFb inhibitor	ATXN2 expr inh	S2 tox	DT40 TDP1 CPT
CCC(C)(C)NC(=O)CN(CC1CCCO1)C(=O)CCC(=O)Nc1nccs1 (centres undefined)	?	21%	16%	3%	i	-5%
CCN1C(=O)[C@@H]2[C@@H](c3ccc(-c4ccc(C(C)=O)cc4)c(OC)c3)N3CCCC[C@@]3(C(=O)OC)[C@@H]2C1=O	15µM*	2%	2%	0%	i	?
O=C(CC(Nc1ccc(F)cc1)C(=O)OCC(=O)c1cccs1)c1ccccc1 (centres undefined)	?	-8%	-11%	46%	i	?
Cc1cccc(NC(=O)c2cc(S(=O)(=O)N3CCOCC3)cn2C)c1C	6%	-9%	2%	-15%	?	5%
CCCN1CNc2c(c(=O)[nH]c(=S)n2CCc2ccc(OC)cc2OC)C1	13µM*	.	.	.	.	?
Cc1ccc(N(Cc2ccccc2)C(=O)c2cccc(S(=O)(=O)N3CCN(C)CC3)c2)cc1	?	-4%	0%	10%	i	?
CCC(=O)Nc1ccc(NC(=O)CSc2nc3cc4c(cc3cc2C)CCC4)cc1	?	-7%	0%	-29%	?	?
Cc1nc(-c2ccc(S(=O)(=O)N3CCN(c4ccccc4)CC3)cc2)co1	?	4%	7%	.	i	-23%
CC(C)(C)OC(=O)N[C@H]1C=C[C@@H](OC(=O)CC(=O)OCC(F)(F)F)C1	2%	2%	7%	4%	i	-1%
CC1(C)CC(=O)C=C(c2n[nH]nc2C2CC2)C1	-11%	-17%	-2%	-8%	i	2%
Cc1ccc(CN2C[C@H](Sc3ccccn3)C[C@H]2C(=O)Nc2ccc3sc(C)nc3c2)s1	-3%	.	.	.	i	19%[9.04 µM]
CCN(C(=O)COC(=O)C12CC3CC(CC(NC(C)=O)(C3)C1)C2)C1CCCCC1	21µM*	1%	-3%	15%	i	?
Cc1cc(C)c2sc(N3CCN(C(=O)c4ccc(N(C)C)cc4)CC3)nc2c1	15µM*	-13%	-3%	-25%	i	?
CCOC(=S)SCC(=O)Nc1nccs1	21µM*	-31%	-33%	-14%	?	21µM*
COCC(=O)Nc1cc(C(=O)N2CCc3c(Cl)cccc3C2)c2c(c1)nc(-c1ccncc1)n2C	3%	.	.	.	i	4%
C=CCOC(=O)c1[nH]c2c(c1C)C(=O)CC(c1ccco1)C2 (centres undefined)	0.0065µM*	0%	?	-1%	?	0.021µM*
CCN(CCCNC(=O)CN1N=C(c2ccccc2)CCC1=O)c1cccc(C)c1	-19%	0%	-5%	.	.	-13%
CC1Cc2nc(SCC(=O)N3CCN(c4ccccc4)CC3)n(CCc3ccccc3)c(=O)c2S1 (centres undefined)	13µM*	-15%	-13%	-36%	i	18µM*
CC1CCc2[nH]c3ccc(C(=O)N(C)CC(=O)Nc4ccccc4Br)cc3c2C1 (centres undefined)	12µM*	14%	?	-24%	i	?
COc1ccccc1CN=C1NC(=O)C(CC(=O)Nc2ccc(C(C)=O)cc2)S1 (centres undefined)	0%	-9%	-4%	16%	i	9%
Cc1ccc2scc(N3CCCC(C)C3)c(=O)c2c1 (centres undefined)	-19%	-5%	-9%	93%	i	-17%
CC(=O)N/N=C(\C)CC(=O)NC(C)(C)C	-21%	-1%	11%	-17%	i	22%
O=C(O)c1ccc(N/N=C/c2cc3ccccc3nc2Cl)cc1	?	-12%	8%	.	i	-16%
Cc1cccc(Cn2nnc3c(=O)[nH]c(C4CCCN(C(=O)c5ccc(C(C)(C)C)cc5)C4)nc32)c1 (centres undefined)	21µM*	-111%	?	?	?	?
CCC(C)Nc1nc(Cl)nc(N(C#N)CN2C(=O)c3ccccc3S2(=O)=O)n1 (centres undefined)	?	-37%	?	-7%	i	15µM*
SMILES	DT40 TDP1 no CPT	HepG2 viability	TGFb inhibitor	ATXN2 expr inh	S2 tox	DT40 TDP1 CPT
CC(O)CNc1nc2c(c(=O)n(C)c(=O)n2C)n1Cc1cccc(C(F)(F)F)c1 (centres undefined)	26µM*	-31%	-17%	-11%	i	?
Cc1cccc2c1-c1sc(C(=O)NCCCN3CCN(c4cccc(Cl)c4)CC3)cc1CO2	?	-86%	13µM*	?	?	23µM*
COc1ccc(-n2nnnc2/C=C\Nc2ccccc2C(=O)c2ccccc2)cc1	5.8µM*	-5%	9%	-14%	?	7.3µM*
Cc1ccc2c(C(=O)CCl)c(C)[nH]c2c1	2.6µM*	-96%	?	20%	i	3.7µM*
Cc1cc(NC(=O)COC(=O)C2CCC2)no1	-1%	18%	-3%	.	i	1%
COc1cc(C)c2ccccc2n1	-1%	12%	-3%	.	.	-6%
Cn1c(C(=O)NCCN2CCN(c3ccccc3F)CC2)cc2c(=O)n(C)c3ccccc3c21	23µM*	-8%	3%	-4%	i	18µM*
Oc1ccc(C=Nc2ccc(N3CCOCC3)cc2)c(O)c1	-20%	-3%	-37%	1%	i	-22%
COc1cccc(C(=O)NCC(c2ccc(N(C)C)cc2)N2CCOCC2)c1OC (centres undefined)	16µM*	2%	-25%	.	.	15µM*
CSc1ncc(Cl)c(C(=O)Nc2ccc(S(=O)(=O)Nc3nccc(C)n3)cc2)n1	10µM*	-58%	-25%	-11%	i	?
COc1ccc2sc(N(CCCN(C)C)C(=O)c3ccc(S(=O)(=O)N4CCCC4)cc3)nc2c1	-17%	-11%	19%	-8%	i	-23%
O=C(Nc1ccccc1F)c1nc(S(=O)(=O)Cc2ccccc2F)ncc1Cl	0.92µM*	8.9µM*	4.5µM*	?	18µM*	1.3µM*
N#Cc1c(C#N)c(-c2ccccc2)n(-c2ccccc2)c1N	12µM*	-22%	0%	-1%	i	15µM*
COc1ccc(-n2ccnc(NCCc3ccccc3)c2=O)cc1OC	21µM*	-12%	-5%	-14%	?	?
CCOC(=O)N1CCN(C(=O)c2cc3cc(OC)c(OC)cc3[nH]2)CC1	8%	-1%	24%	14%	i	5%

From PubChem
